Inconclusive results are not listed. Activity calls are given as the source filed them. Unless noted, calls come from the whole dose curve; as a rule, active = well fitted curve in the direction sought with a large enough effect in the repeat runs; inconclusive = weak or mixed curves; inactive = no such curve, though single readings can be large; an effect the other way counts as inactive or inconclusive.
What was measured:
[1] = qHTS assay to identify small molecule agonists of the hypoxia (HIF-1) signaling pathway (AID 1224846; active = well fitted activation curve with a large enough effect in the signal ratio in the repeat runs, not every such curve was filed as active; the % refers to the signal ratio)
Outline: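 Cell line: CellSensor HRE-bla ME-180; 2,000 cells/well; 0.5% dialyzed FBS; 5 h preincubation; DMSO compound pin transfer; 17 h, 37C, 5% CO2; CCF4-AM added; bla FRET signal scored for activation.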

[2] = qHTS assay to identify small molecule agonists of H2AX - cell viability counter screen (AID 1224847; calls by dose curve; note: top concentration of the series differs between compounds; nearly all actives have a fitted effect of over 30% in size)
Outline: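 Compounds tested at 15 concentrations were incubated 3 hr at 37C with wild-type CHO-K1 cells; cellular ATP-based luminescence (CellTiter-Glo) indicated viability.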

[3] = qHTS RealTime-Glo MT Cell Viability Assay in HepG2 cells - 24 hour (AID 1224867); note: nearly all actives have a fitted effect of over 50% in size
Outline: (§1)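 Cells + NanoLuc/prosubstrate dispensed (600 cells/well) → 5 h at 37 C/5% CO2 → compounds in DMSO transferred → 40 h incubation at 37 C, luminescence read at 0, 8, 16, 24, 32, 40 h.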

[4] = A CellTox Green Cytotoxicity Assay to monitor cytotoxicity in HEK293 cells - 0 hour (AID 1224869); note: nearly all actives have a fitted effect of over 50% in size
Outline: (§2)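 Nonlytic real-time cytotoxicity: HEK293 + CellTox Green reagent plated, 5 h preincubation, pintool compound addition (23 nL in DMSO), 37 C for 40 h, fluorescence measured at successive time points.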

[5] = qHTS RealTime-Glo MT Cell Viability Assay in HepG2 cells - 40 hour (AID 1224870); note: nearly all actives have a fitted effect of over 50% in size
Outline: (§3)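 HepG2 cells mixed with RealTime-Glo MT reagents (NanoLuc plus cell-permeant prosubstrate) were seeded at 600 cells/well, incubated 5 h at 37 C/5% CO2, then pinned with compounds in DMSO; nonlytic luminescence tracked viability during 40 h treatment.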

[6] = A CellTox Green Cytotoxicity Assay to monitor cytotoxicity in HEK293 cells - 40 hour (AID 1224871); note: nearly all actives have a fitted effect of over 45% in size
Outline: as §2

[7] = qHTS RealTime-Glo MT Cell Viability Assay in HepG2 cells - 8 hour (AID 1224873); note: nearly all actives have a fitted effect of over 55% in size
Outline: as §3

[8] = A CellTox Green Cytotoxicity Assay to monitor cytotoxicity in HEK293 cells - 24 hour (AID 1224875); note: series mostly up to about 77 µM; nearly all actives have a fitted effect of over 45% in size
Outline: as §2

[9] = A CellTox Green Cytotoxicity Assay to monitor cytotoxicity in HepG2 cells - 16 hour (AID 1224876); note: nearly all actives have a fitted effect of over 45% in size
Outline: (§4)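 Read-out is fluorescence of a cyanine dye excluded from live cells that stains DNA of dead HepG2 cells, with signal proportional to cytotoxicity. Plates were read at 0, 8, 16, 24, 32 and 40 h after compound addition.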

[10] = qHTS RealTime-Glo MT Cell Viability Assay in HepG2 cells - 32 hour (AID 1224877); note: nearly all actives have a fitted effect of over 55% in size
Outline: as §1

[11] = A CellTox Green Cytotoxicity Assay to monitor cytotoxicity in HepG2 cells - 24 hour (AID 1224878); note: nearly all actives have a fitted effect of over 45% in size
Outline: as §4

[12] = A CellTox Green Cytotoxicity Assay to monitor cytotoxicity in HepG2 cells - 40 hour (AID 1224879); note: nearly all actives have a fitted effect of over 40% in size
Outline: as §4

[13] = A CellTox Green Cytotoxicity Assay to monitor cytotoxicity in HEK293 cells - 32 hour (AID 1224881); note: nearly all actives have a fitted effect of over 40% in size
Outline: as §2

[14] = qHTS RealTime-Glo MT Cell Viability Assay in HEK293 cells - 32 hour (AID 1224868); note: top concentration of the series differs between compounds; nearly all actives have a fitted effect of over 50% in size
Outline: (§5)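 Tox21 10K qHTS, HEK293, 600 cells/well, RealTime-Glo reagent co-dispensed with cells; 5 h preincubation, compound by pintool, 37 C, luminescence at 0–40 h.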

[15] = qHTS RealTime-Glo MT Cell Viability Assay in HEK293 cells - 16 hour (AID 1224872)
Outline: as §5

[16] = qHTS RealTime-Glo MT Cell Viability Assay in HEK293 cells - 40 hour (AID 1224874); details: RealTime-Glo luminescence; max response: hits give low values; note: nearly all actives have a fitted effect of over 50% in size
Outline: (§6)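 Cells were seeded together with NanoLuc luciferase and a prosubstrate that viable cells reduce to a luciferase substrate. After a 5 h incubation at 37 C/5% CO2, compounds were added and luminescence was measured repeatedly during 40 h of treatment.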

[17] = qHTS RealTime-Glo MT Cell Viability Assay in HEK293 cells - 0 hour (AID 1224880)
Outline: as §6

[18] = qHTS assay to identify small molecule antagonists of the estrogen related receptor (ERR) signaling pathway from Tox21 library (AID 1224848); note: nearly all actives have a fitted effect of over 50% in size
Outline: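 Screening used an ERR reporter line supplied by NTP, exposed for 18 h at 37 C to library compounds delivered in DMSO. Signal was luciferase luminescence developed with ONE-Glo at room temperature for 30 min.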

[19] = qHTS assay to identify small molecule agonists of the estrogen related receptor (ERR) signaling pathway from Tox21 library (AID 1224849; calls by dose curve; note: nearly all actives have a fitted effect of over 15% in size)
Outline: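 ERR cells, 6 h pre-incubation 37 C/5% CO2; cpd in DMSO pinned; 18 h 37 C; ONE-Glo added, 30 min RT; luminescence read. Agonist mode, qHTS.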
% is set by controls: 0 for no effect and ±100 for the full control effect.

O=C1c2ccccc2C(=O)c2cc(O)ccc21
inactive: outcome [1] | outcome [2] | outcome [3] | outcome [4] | Potency [5] | Potency [6] | outcome [7] | outcome [8] | outcome [9] | Potency [10] | outcome [11] | Potency [12] | outcome [13]

CC1=NN(c2cc(S(=O)(=O)O)ccc2Cl)C(=O)C1N=Nc1ccccc1 (configuration not stated)
inactive: outcome [1] | outcome [2] | Potency [14] | outcome [4] | Potency [5] | Potency [6] | Potency [15] | outcome [7] | max response [16] 8.94% | outcome [8] | outcome [9] | Potency [10] | outcome [11] | Potency [12] | Potency [17] | outcome [13]

CCCO[Si](OCCC)(OCCC)OCCC
inactive: outcome [1] | Potency [18] | outcome [19] | outcome [3] | Potency [14] | outcome [4] | Potency [6] | Potency [15] | outcome [7] | max response [16] 2.55% | outcome [8] | outcome [9] | Potency [10] | outcome [11] | Potency [12] | Potency [17] | outcome [13]

CCC(=O)OCc1ccccc1
inactive: outcome [1] | outcome [3] | Potency [14] | outcome [4] | Potency [6] | Potency [15] | outcome [7] | max response [16] -6.18% | outcome [8] | outcome [9] | Potency [10] | outcome [11] | Potency [12] | Potency [17] | outcome [13]

CNCC(O)c1ccc(O)c(O)c1 (configuration not stated)
inactive: Potency [18] | outcome [3] | Potency [14] | outcome [4] | Potency [5] | Potency [6] | Potency [15] | outcome [7] | max response [16] 0.68% | outcome [9] | Potency [10] | outcome [11] | Potency [12] | Potency [17] | outcome [13]

CCOc1ccc2nc(S(N)(=O)=O)sc2c1
inactive: outcome [1] | outcome [2] | outcome [3] | Potency [14] | outcome [4] | Potency [5] | Potency [6] | Potency [15] | outcome [7] | max response [16] 6.72% | outcome [8] | outcome [9] | Potency [10] | Potency [12] | Potency [17] | outcome [13]

Cc1ccccc1N=C(N)N=C(N)N
inactive: outcome [1] | outcome [3] | Potency [14] | outcome [4] | Potency [6] | Potency [15] | outcome [7] | max response [16] -9.52% | outcome [8] | outcome [9] | Potency [10] | outcome [11] | Potency [12] | Potency [17] | outcome [13]

CN1CCN(c2cc3c(nn2)Oc2ccccc2N3C)CC1
inactive: activation [1] 0.831% [at 15.8 µM] | activity change, negative = cytotoxicity [2] 0.295% [at 31.6 µM] | activity change, negative = cytotoxicity [3] -0.547% [at 15.8 µM] | activity change, negative = cytotoxic [14] 1.71% [at 15.8 µM] | cytotoxicity [4] -3.85% [at 15.8 µM] | activity change, negative = cytotoxic [5] 1.01% [at 15.8 µM] | cytotoxicity increase [6] -14.2% [at 15.8 µM] | activity change, negative = cytotoxicity [15] 0.378% [at 15.8 µM] | viability change, negative = cytotoxic [7] -9.11% [at 15.8 µM] | max response [16] -0.461% | activity change [8] -12.9% [at 15.8 µM] | cytotoxicity increase [9] -0.721% [at 15.8 µM] | activity change, negative = cytotoxic [10] 3.07% [at 15.8 µM] | cytotoxicity [11] -2.46% [at 15.8 µM] | cytotoxicity increase [12] -1.51% [at 15.8 µM] | activity change, negative = cytotoxicity [17] -0.369% [at 15.8 µM] | cytotoxicity increase [13] -14.8% [at 15.8 µM]

O=[N+]([O-])c1cncn1CCN1CCOCC1
inactive: outcome [1] | outcome [2] | outcome [3] | Potency [14] | outcome [4] | Potency [6] | Potency [15] | outcome [7] | max response [16] -2.63% | outcome [9] | Potency [10] | outcome [11] | Potency [17] | outcome [13]

CCOC(=O)CCC(=O)OCC
inactive: outcome [1] | Potency [18] | outcome [19] | Potency [14] | outcome [4] | Potency [6] | Potency [15] | outcome [7] | max response [16] 3.67% | outcome [8] | outcome [9] | Potency [10] | Potency [12] | Potency [17] | outcome [13]

CC1=NN(c2cccc(S(=O)(=O)O)c2)C(=O)C1
inactive: outcome [1] | Potency [18] | outcome [19] | outcome [3] | Potency [14] | outcome [4] | Potency [5] | Potency [6] | Potency [15] | outcome [7] | max response [16] 2.46% | outcome [8] | outcome [9] | Potency [10] | outcome [11] | Potency [12] | Potency [17] | outcome [13]

CN1CC(=O)N/C1=N/C(=O)Nc1cccc(Cl)c1
inactive: outcome [1] | outcome [2] | outcome [3] | Potency [14] | outcome [4] | Potency [5] | Potency [6] | Potency [15] | outcome [7] | max response [16] -14.4% | outcome [9] | Potency [10] | outcome [11] | Potency [12] | Potency [17] | outcome [13]

From PubChem BioAssay (Tox21)
